Source: PubChem BioAssay (EPA / NIEHS)
Records with an inconclusive call do not appear. The source made the active and inactive calls. Rule for the calls, unless noted: active = hit-call score of the fitted dose curve at least 0.9, where 1 is the maximum; inconclusive = response in the unintended direction; inactive = score below 0.9.

Experiments:
[1] = target: Nucleoli Translocation, AR (gene 367) (UniProt P10275); assay: UPITT_HCI_U2OS_AR_TIF2_Nucleoli_Agonist: University of Pittsburgh U2OS Androgen Receptor-Transcriptional Intermediary Factor 2 (AR-TIF2) Agonism High Content Imaging Assay for Nucleoli Translocation (AID 2283998)
Chain of Nucleoli Translocation, AR (gene 367) (P10275 whole entry, looked up): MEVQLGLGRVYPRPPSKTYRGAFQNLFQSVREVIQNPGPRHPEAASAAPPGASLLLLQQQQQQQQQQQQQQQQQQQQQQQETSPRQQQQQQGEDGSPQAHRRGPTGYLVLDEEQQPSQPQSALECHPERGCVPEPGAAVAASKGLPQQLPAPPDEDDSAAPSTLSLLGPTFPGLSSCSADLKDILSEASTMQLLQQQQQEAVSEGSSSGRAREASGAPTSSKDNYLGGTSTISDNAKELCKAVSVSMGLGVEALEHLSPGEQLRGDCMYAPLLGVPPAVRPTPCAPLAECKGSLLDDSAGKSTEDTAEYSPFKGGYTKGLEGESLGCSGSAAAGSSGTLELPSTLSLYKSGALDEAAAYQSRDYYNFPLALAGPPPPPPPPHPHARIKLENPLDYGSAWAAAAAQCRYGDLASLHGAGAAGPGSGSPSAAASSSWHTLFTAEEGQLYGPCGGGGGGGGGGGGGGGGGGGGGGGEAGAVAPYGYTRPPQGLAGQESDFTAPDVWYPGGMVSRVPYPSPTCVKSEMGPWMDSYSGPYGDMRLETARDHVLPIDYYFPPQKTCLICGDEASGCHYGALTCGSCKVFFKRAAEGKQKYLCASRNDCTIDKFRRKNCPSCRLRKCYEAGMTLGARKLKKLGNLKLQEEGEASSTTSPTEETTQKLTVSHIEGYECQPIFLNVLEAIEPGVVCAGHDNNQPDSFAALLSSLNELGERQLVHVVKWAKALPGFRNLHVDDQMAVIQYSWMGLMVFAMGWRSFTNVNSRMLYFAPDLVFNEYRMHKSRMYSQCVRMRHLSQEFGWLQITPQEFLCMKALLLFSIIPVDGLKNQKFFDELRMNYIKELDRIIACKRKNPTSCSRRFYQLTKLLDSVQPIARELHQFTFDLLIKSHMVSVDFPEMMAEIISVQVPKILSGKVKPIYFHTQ
How it was run: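 Nucleolar translocation of AR-RFP, with TIF2-GFP coexpressed in human osteosarcoma U2OS, imaged by high-content fluorescence. Compounds tested singly at 20 uM final, confirmed in triplicate, then titrated 0.195–50 uM final; gain-of-signal relative to DMSO.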

[2] = target: Ratio of Nucleoli Translocation and Cytoplasm, AR (gene 367) (UniProt P10275); assay: UPITT_HCI_U2OS_AR_TIF2_Nucleoli_Cytoplasm_Ratio_Antagonist: University of Pittsburgh U2OS Androgen Receptor-Transcriptional Intermediary Factor 2 (AR-TIF2) Antagonism High Content Imaging Assay for Ratio of Nucleoli Translocation and Cytoplasm (AID 2283999);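 note: antagonists lower the DHT-driven ratio of nucleolar to cytoplasmic red signal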
Chain of Ratio of Nucleoli Translocation and Cytoplasm, AR (gene 367) (P10275 whole entry, looked up): as above
How it was run: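 U2OS cells co-expressing RFP-tagged human AR and GFP-tagged TIF2, antagonist mode with DHT as baseline. Nucleolar-to-cytoplasmic red fluorescence ratio imaged by high-content microscopy; final compound 20 uM (0.2% DMSO) primary, 0.195–50 uM (0.5% DMSO) concentration-response.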

[3] = target: Ratio of Nucleoli Translocation and Cytoplasm, AR (gene 367) (UniProt P10275); assay: UPITT_HCI_U2OS_AR_TIF2_Nucleoli_Cytoplasm_Ratio_Agonist: University of Pittsburgh U2OS Androgen Receptor-Transcriptional Intermediary Factor 2 (AR-TIF2) Agonism High Content Imaging Assay for Ratio of Nucleoli Translocation and Cytoplasm (AID 2284000);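 note: hits raise the red nucleolar to cytoplasm ratio above vehicle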
How it was run: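 U2OS cells expressing RFP-tagged human AR and GFP-tagged TIF2 were imaged by high-content fluorescence microscopy. The endpoint is the ratio of nucleolar to cytoplasmic red fluorescence, fitted for gain of signal relative to DMSO. Concentration-response spanned 0.195 to 50 uM final (0.5% DMSO).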

[4] = CCTE_Simmons_MITO_basal_resp_rate: CCTE's HepG2 Seahorse XF Respirometric Screening Assay at Basal Respiratory State, Simmons Lab (AID 2284001; active = hit-call score of the fitted dose curve at least 0.9, where 1 is the maximum; inactive = score below 0.9); details: actives raise or lower the signal
How it was run: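 HepG2 cells were given test chemicals at 7 concentrations, 125 nM to 100 uM final, and oxygen consumption rate was read every 6 min (3 min mix, 3 min measure) over 72 min. Basal-phase OCR was fitted bidirectionally against DMSO.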

DIO1 (gene 1733) = assay: CCTE_GLTED_hDIO1: CCTE's human Deiodinase 1 (DIO1) Inhibition Assay, Great Lakes Toxicology and Ecology Division (GLTED) Lab (AID 2283987);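 note: isolated human DIO1 enzyme in a cell-free setup rather than cells; enzyme activity read as free iodide liberated from substrate via Sandell-Kolthoff colorimetry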
How it was run: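 Inhibition read as reduced iodide release: after 3 h of human DIO1 with chemical, free iodide is quantified colorimetrically (Sandell-Kolthoff cerium/arsenic reaction). Triplicate plates, DMSO baseline.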

## Nc1c(Cl)cc([N+](=O)[O-])cc1Cl
[1]
  outcome: inactive
[2]
  outcome: inactive
[3]
  outcome: inactive

## CCCOc1nn(C(=O)NS(=O)(=O)c2ccccc2C(=O)OC)c(=O)n1C
[1]
  outcome: inactive
[2]
  outcome: inactive
[3]
  outcome: inactive

## CC(COc1ccc(Oc2ccccc2)cc1)Oc1ccccn1 (centres undefined)
[2]
  outcome: inactive
[4]
  outcome: inactive

## COc1ccc(C(=CC(=O)N2CCOCC2)c2ccc(Cl)cc2)cc1OC
[1]
  outcome: inactive
[2]
  AC50: 2520 nM (active)
[3]
  outcome: inactive

## CNC(=O)ON=C(SC)C(=O)N(C)C
[1]
  outcome: inactive
[2]
  outcome: inactive

## CCOC(=O)CC(SP(=O)(OC)OC)C(=O)OCC (centres undefined)
DIO1 (gene 1733)
  outcome: inactive
